According to PubChem BioAssay AID880 (National Center for Advancing Translational Sciences (NCATS), 2007):
Screen size: about 230,000 compounds; about 1,000 (0.43%) were called active. Calls follow the shape of the dose curve; as a rule, active = well fitted inhibition curve with a large enough effect (not every such curve was filed as active); inactive = no such curve, though single readings can be large or run the other way. Shown is part of a subset that was picked to be rich in actives. Where a call stands in place of a potency, no number is given.

Target: Guanine nucleotide-binding protein G(i) subunit alpha-1 (Homo sapiens) (UniProt P63096)
Sequence (P63096 whole entry, looked up): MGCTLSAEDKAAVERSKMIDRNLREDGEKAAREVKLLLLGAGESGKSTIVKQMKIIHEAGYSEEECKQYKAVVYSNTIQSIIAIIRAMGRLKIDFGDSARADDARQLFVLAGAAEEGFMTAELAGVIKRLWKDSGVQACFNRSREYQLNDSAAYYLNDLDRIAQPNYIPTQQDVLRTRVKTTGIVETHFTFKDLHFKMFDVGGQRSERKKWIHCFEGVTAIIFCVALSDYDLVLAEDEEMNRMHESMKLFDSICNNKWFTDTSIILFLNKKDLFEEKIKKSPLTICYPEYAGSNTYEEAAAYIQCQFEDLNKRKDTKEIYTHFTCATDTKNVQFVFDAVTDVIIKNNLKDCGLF
Experiment: qHTS Assay for Inhibitors of RGS12 GoLoco Motif Activity (Red Fluorophore); also: nearly all actives have a fitted effect of over 30% in size
Details: Gai1:RGS12 GoLoco peptide FP, rhodamine, 10 min; series mostly up to 61.6 µM
Excerpt: Assay Submitter: Siderovski, David P, University of North Carolina at Chapel Hill
Screening Center PI: Austin, C.P.
Screening Center: NIH Chemical Genomics Center [NCGC]
G-protein-coupled receptors (GPCRs) are major targets for drug discovery. The regulator of G-protein signaling (RGS)-protein family has important roles in GPCR signal transduction. RGS proteins contain a conserved RGS-box, which is often accompanied by other signaling regulatory elements. RGS proteins accelerate the deactivation of G proteins to reduce GPCR signaling; however, some also have an effector function and transmit signals. Combining GPCR agonists with RGS inhibitors should potentiate responses, and could markedly increase the agonist's regional specificity. The diversity of RGS proteins with highly localized and dynamically regulated distributions in brain makes them attractive targets for pharmacotherapy of central nervous system disorders. […] A complex of Gai1 and fluorescently labeled G-alpha-binding peptide (the "GoLoco motif") derived from RGS12 is incubated with library members. Inhibitors of the binding are detected by a decrease in the fluorescence polarization (FP) of the fluorophore. Protein was supplied by Prof. David Siderovski, University of North Carolina at Chapel Hill.
Assay Buffer: 10 mM Tris-HCl, 150 mM NaCl, 0.1 mM GDP (prepared fresh), and 0.05% NP40 at pH 7.5.
15 nM Rhodamine labeled peptide/25 nM protein in columns 1, 2, 5 - 48. Titration of unlabeled peptide control ([H][…][NH2], custom synthesized and HPLC-purified by Tufts University Core Facility) from 20 mM, then 1:2 dilution, 16-point in duplicate, pin-transferred to column 2, rows 1 to 32. Column 1 is neutral.
Rhodamine-labeled peptide (Rhodamine-[…]-NH2) was custom-synthesized and HPLC-purified by Invitrogen (Carlsbad, CA).
Four uL of reagents were dispensed to 1536-well Greiner black solid-bottom plates. Compounds and controls (23 nL) were transferred via Kalypsys PinTool. The plates were incubated for 10 min at room temperature, and then read on ViewLux (Perkin-Elmer) High-throughput CCD imager using BODIPY for the rhodamine-labeled decapeptide probe. During dispense, reagent bottles were kept submerged into 4 deg C water bath and all liquid lines were covered with aluminum foil to minimize probe and protein degradation. All screening operations were performed on a Kalypsys robotic system (Kalypsys, Inc., San Diego, CA) containing one RX-130 and two RX-90 anthropomorphic robotic arms.
Potency is read from the fitted curve at half-maximal effect.

Compound | Potency
CC(C)(C)NC(=O)c1ccc(Cn2cc(C(F)(F)F)ccc2=O)cc1 | inactive
COc1ccc(C2C(C#N)=C(N)Oc3cc(N)ccc32)cc1OC (stereo unspecified) | inactive
COc1cc(/C=N/NC(=S)Nc2cccnc2)cc(OC)c1O | inactive
COc1ccc(/C=C/C2=CC(C)(C)NC(=S)N2)c(OC)c1 | inactive
Cc1cc2nc3c(=O)n(Cc4ccccc4)c(=O)[nH]c3nc2cc1N | 12.6 µM (active)
CC(=O)Nc1cccc([N+](=O)[O-])c1 | inactive
CCCCNC(=O)Nc1c(C)cc(SC#N)cc1C | inactive
CC(=O)Nc1ccc(NC(=O)COc2ccc(S(=O)(=O)NC(C)c3ccccc3)cc2)cc1 (stereo unspecified) | inactive
O=C(NCc1ccco1)O[C@@H]1C(=O)c2cc(Br)ccc2O[C@H]1c1ccc2c(c1)OCO2 | inactive
CC(C)=CCC[C@]1(C)[C@@H](CC=C(C)C)C[C@@]2(CC=C(C)C)C(=O)[C@]1(C(=O)C(C)C)C(=O)C(CC=C(C)C)=C2O | inactive
O=c1[nH]c(=O)c2nc3ccccc3nc2[nH]1 | inactive
Cc1ccccc1C(=O)Nc1ccc(N2CCCCCC2)cc1 | inactive
COc1ccc(CCCOC(Cn2ccnc2)c2ccc(OC)cc2)cc1 (stereo unspecified) | inactive
CC1(C)C2CCC1(C)C(OC(=O)c1ccc(O)cc1)C2 (stereo unspecified) | inactive
O=C1CC(N2CCN(C(c3ccccc3)c3ccccc3)CC2)C(=O)N1 (stereo unspecified) | inactive
COc1cccc([C@@H]2Oc3ccc(Br)cc3C(=O)[C@H]2OC(=O)NCCc2ccc(OC)c(OC)c2)c1 | inactive
O=C(CSc1nc(-c2ccccc2)cs1)Nc1cccc([N+](=O)[O-])c1 | inactive
O=[N+]([O-])c1c(NCCO)cc(Sc2nc3ccccc3s2)c2nonc12 | 8.91 µM (active)
COC(=O)c1ccccc1NC(=S)NC(=O)c1ccccc1F | inactive
CC(=O)/C(C)=N/O | inactive
COC(C(=O)Nc1ccc(S(=O)(=O)Nc2ccc(C)c(C)c2)cc1)c1ccccc1 (stereo unspecified) | inactive

Compound | Potency
C=CC(=O)OCCOCCOCCOCCOC(=O)C=C | inactive
CN(C)C(=O)c1coc2nc3ccccc3nc12 | inactive
CC(C)CCOc1ccc(C(=O)C[N+]2(C)CCOCC2)cc1 | 3.55 µM (active)
Cc1cc(C)cc(NC(=S)NCc2ccc(F)cc2)c1 | inactive
C=C/C1=C/Cc2ccccc2[C@H](C[N+](=O)[O-])C(C(=O)OC)(C(=O)OC)C1 | inactive
Cc1ccc(NC2=C(Cl)C(=O)OC2OC(=O)c2ccccc2C)cc1 (stereo unspecified) | inactive
O=C1CC(c2ccccc2)=NN1c1ccc([N+](=O)[O-])cc1 | inactive
COc1ccc(-c2csc3nc(-c4ccccc4F)oc(=O)c23)cc1OC | inactive
CC(=O)N/N=C(\C)c1ccc(Br)cc1Br | inactive
COC(=O)CCCCCN1C(=O)NC(c2ccc(-c3ccccc3)cc2)C(C(=O)OCc2ccccc2)=C1C (stereo unspecified) | inactive
CCOC(=O)C1CCCN(C(=O)COc2ccc(N(C)S(=O)(=O)c3ccc(C)cc3)cc2)C1 (stereo unspecified) | inactive
OC[C@H]1O[C@@H](n2cnc3c(NC4CCCC4)ncnc32)[C@H](O)[C@H]1O | inactive
O=C(C/C(=N\NC(=O)c1ccccc1Br)C(F)(F)F)c1cccs1 | inactive
O=C1NC(c2ccc(-c3ccccc3[N+](=O)[O-])o2)C(C(=O)c2ccc(Cl)cc2)C(O)(C(F)(F)F)N1 (stereo unspecified) | inactive
Cc1ccccc1NC(=S)Nc1cccc([N+](=O)[O-])c1 | inactive
CCn1c(=O)c2cc(C(=O)Nc3cccc(C(C)=O)c3)sc2c2ccccc21 | inactive
CC(=O)N(CC(O)CO)c1c(I)c(C(=O)NCC(O)CO)c(I)c(C(=O)NCC(O)CO)c1I (stereo unspecified) | inactive
CCCCCCn1c(SCC(=O)c2ccccc2)nc2c1c(=O)[nH]c(=O)n2C | inactive
COc1ccccc1C1CCN(C(=S)Nc2ccc(Br)cc2)CC1 | inactive
O=c1[nH]c2cccnc2n1-c1ccc([N+](=O)[O-])cc1 | inactive
COc1ccc(-c2nc(-c3ccccc3)oc2Nc2ccc3ccccc3c2)cc1 | inactive

Compound | Potency
Cc1ccccc1Cn1c2ccccc2c2cnn(CC(=O)NCc3ccco3)c(=O)c21 | inactive
COc1ccc(-c2c(C)cc3oc(=O)cc(-c4ccccc4)c3c2C)cc1C=O | inactive
CCOC(=O)/C(C#N)=C/c1ccc(N2CCCCC2)cc1 | inactive
CC1(C)OC(=O)N2CCc3ccccc3C21C (stereo unspecified) | inactive
Cc1cc2nc3c(=O)[nH]c(=O)nc-3n(C[C@H](O)[C@H](O)[C@H](O)CO)c2cc1C | 17.8 µM (active)
CC1(C)CC(=O)C=C(N2CCCC2)C1 | inactive
COc1ccc2c(c1)C(=C(C#N)C#N)C(=O)N2CCc1ccccc1 | inactive
Cc1ccc2c(CC(=O)NCc3cccs3)coc2c1 | inactive
Cc1ccccc1CN(c1ccc(C(=O)NCC2CCCO2)cc1)S(C)(=O)=O (stereo unspecified) | inactive
N#Cc1cccc(CS(=O)(=O)c2nnnn2-c2cc(C(F)(F)F)cc(C(F)(F)F)c2)c1 | inactive
Cc1cc(C(=O)NNC(=S)Nc2ccccc2C)cs1 | inactive
COC(=O)[C@@H]1CC2=CC(=O)CC[C@]2(C)[C@@]23O[C@@H]2C[C@@]2(C)[C@@H](CC[C@@]24CCC(=O)O4)[C@H]13 | inactive
Cc1cccc([C@H]2[C@@H]3C=CC[C@@H](C)[C@@H]3C(=O)N2Cc2ccccc2)c1 | inactive
C[N+]1(CCNC(=O)/C=N/O)CCCCC1 | 12.6 µM (active)
C/C=C(\C)C(=O)OC1C(OC(=O)C2(C)OC2C)c2cc3ccc(=O)oc3cc2OC1(C)C (stereo unspecified) | inactive
COc1cccc(-c2cc(=O)c3cc(NC(=O)c4ccc(C)cc4)ccc3[nH]2)c1 | inactive
O=c1[nH]c2ccccc2n2c(-c3ccccc3)nnc12 | 12.6 µM (active)
CCN1/C(=C/c2ccc3ccc(C)cc3[n+]2CC)Sc2ccccc21 | 0.708 µM (active)
C=CC(=O)c1ccc2ccccc2c1 | inactive
